{"source": "paper PMC3795721", "about": "“Screening for Protein-DNA Interactions by Automatable DNA-Protein Interaction ELISA”"}
{"target": "AT4G31550 (Arabidopsis thaliana, UniProt Q9SV15 228-325)", "sequence (Q9SV15 228-325)": "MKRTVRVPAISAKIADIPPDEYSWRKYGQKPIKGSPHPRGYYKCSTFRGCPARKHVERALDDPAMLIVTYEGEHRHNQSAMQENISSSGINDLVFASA", "experiment": "DPI-ELISA; DPI-ELISA, streptavidin 384-well plate, 1-2 pmol biotinylated dsDNA per well, crude native E. coli extract, anti-His detection; buffer as in Brand et al. [46],; high values mean tight binding", "conditions": "tags: C-terminal His (pET-DEST42); label: 5' biotin on forward strand; dsDNA, one strand shown", "units": {"binding signal": "absorbance"}}
{"sequence": "AAAAAATAGTGTGATTGGTATCCAGTAAAA", "binding signal": "0.645 ± 0.0495"}
{"sequence": "AAAAAAGCTGTCACTGTAGTCGGTCCAAAA", "binding signal": "0.67 ± 0.0707"}
{"sequence": "AAAAAAACCGATTACCATTTTTACTGAAAA", "binding signal": "0.695 ± 0.148"}
{"sequence": "AAAAAAGCGCGCCCGCACTGTTAATAAAAA", "binding signal": "0.635 ± 0.106"}
{"sequence": "AAAAAAACGGTGTCATAGTATTAGTGAAAA", "binding signal": "0.585 ± 0.134"}
{"sequence": "AAAAAATTCCTGTCCGCTCTCGCTCCAAAA", "binding signal": "0.685 ± 0.148"}
{"sequence": "AAAAAACCAGTCTACACCGCTGTAGGAAAA", "binding signal": "0.705 ± 0.0919"}
{"sequence": "AAAAAATGGCTCGGGTTCCAAGGTTGAAAA", "binding signal": "0.645 ± 0.0919"}
{"sequence": "AAAAAAGGAAAACGAGTTCATCTGGTAAAA", "binding signal": "0.585 ± 0.134"}
{"sequence": "AAAAAATCGGGCCCCGTTAGCACTCTAAAA", "binding signal": "0.665 ± 0.12"}
{"sequence": "AAAAAAGGTCCAGTCCACGTCATCAGAAAA", "binding signal": "1.84 ± 0.431"}
{"sequence": "AAAAAATATTCCGCTTTTGGCTGAATAAAA", "binding signal": "0.635 ± 0.0636"}
{"sequence": "AAAAAAGCCTTTACCCTTGTTCCTCTAAAA", "binding signal": "0.69 ± 0.17"}
{"sequence": "AAAAAATGAATCAATTTTTGGGCTTTAAAA", "binding signal": "0.52 ± 0.113"}
{"sequence": "AAAAAAGGGTTTGTCGGGAATTGCCGAAAA", "binding signal": "0.58 ± 0.0849"}
{"sequence": "AAAAAAACTTCTGTCCCTGTTCCCGTAAAA", "binding signal": "0.55 ± 0.127"}
{"sequence": "AAAAAATCTTACCCCTCCGCTTCTATAAAA", "binding signal": "0.72 ± 0.255"}
{"sequence": "AAAAAACTGGATGCGCTCACCAGTTAAAAA", "binding signal": "0.52 ± 0.099"}
{"sequence": "AAAAAATACTCTTCCTCGTTCTTGGTAAAA", "binding signal": "0.57 ± 0.127"}
{"sequence": "AAAAAATTCTTACTTTTGTCTTTACTAAAA", "binding signal": "0.79 ± 0.156"}
{"sequence": "AAAAAAGCTAGTCGATTCGGCTTAGAAAAA", "binding signal": "0.68 ± 0.17"}
{"sequence": "AAAAAACTGTCTGTCCTATATCACTTAAAA", "binding signal": "0.66 ± 0.099"}
{"sequence": "AAAAAACGCCGGACAATCAGGCGCTCAAAA", "binding signal": "0.625 ± 0.177"}
{"sequence": "AAAAAATGAGAGAATTTCCGGTTCAGAAAA", "binding signal": "0.575 ± 0.0495"}
{"sequence": "AAAAAATCCACGACTCAGCAGCTCTTAAAA", "binding signal": "0.68 ± 0.0707"}
{"sequence": "AAAAAAGCCCCTTGCGCCTCTCTACCAAAA", "binding signal": "0.62 ± 0.0424"}
{"sequence": "AAAAAATTGGTTCTCATTTCTACTTCAAAA", "binding signal": "0.57 ± 0.127"}
{"sequence": "AAAAAAGGCCTTCGCTCGTGTTTACGAAAA", "binding signal": "0.4 ± 0.0424"}
{"sequence": "AAAAAAGGTAATGCCGGTCCCAGTATAAAA", "binding signal": "0.525 ± 0.0778"}
{"sequence": "AAAAAAACATCCACACCCGCGGCGCGAAAA", "binding signal": "0.56 ± 0.141"}
{"sequence": "AAAAAAGGGCCCACTATCGACGTCAAAA", "binding signal": "0.605 ± 0.134"}
{"sequence": "AAAAAAGGGTTTAGATGTCCTTCAAAAAAA", "binding signal": "0.59 ± 0.099"}
{"sequence": "AAAAAAACTCAACTAGTGAACCACCAAAA", "binding signal": "0.625 ± 0.0636"}
{"sequence": "AAAAAATAGTACCGCTAATGGCTGACAAAA", "binding signal": "0.605 ± 0.12"}
{"sequence": "AAAAAAGGGAGTCATGCTTCTTGTTTAAAA", "binding signal": "0.645 ± 0.0919"}
{"sequence": "AAAAAAATCCGATCGATGCATATATAAAA", "binding signal": "0.725 ± 0.106"}
{"sequence": "AAAAAATTTGCTCTTTTGGTTTTCACAAAA", "binding signal": "0.64 ± 0.0707"}
{"sequence": "AAAAAATGGATCTTTACTTTAGGCCAAAAA", "binding signal": "0.92 ± 0.424"}
